Source: the supplement of paper PMC10849652
Targets with a hit are over-represented here; the source holds about 7,900 in all. About 0.6% of all pairs of compound and target were hits. Unmarked numbers belong to inactive results.

Assays:
Assay in all cases: log2 fold change, soluble protein after heating vs DMSO (PISA); higher = thermal stabilisation; K562 cells, 10 uM, 30 min; active = over 0.2 and 3.5 SD of the protein, either way, in both replicates (recomputed)
erlotinib = compound: C#Cc1cccc(Nc2ncnc3cc(OCCOC)c(OCCOC)cc23)c1 [erlotinib]
How it was run: (§1)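 K562 cells at 2×10^6 cells/mL were given 10 μM compound for 30 min. Aliquots then went through 3 min of heating across 48°C-58°C, were pooled, and were extracted in PBS with 0.5% NP-40 at 4°C, and the supernatant after 21,000xg for 90 min was quantified by TMTpro 16plex LC-MS/MS with channel sums equalised. Thermal stability relative to control samples, from duplicates, is given as log2 fold change.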

[1] = compound: C/C(=N\NC(=O)C1=CC(=CC=C1)S(=O)(=O)N2CCOCC2)/C3=C(C=CC(=C3)Cl)O
How it was run: as §1

[2] = compound: C1=CC(=C(C=C1Cl)C2=NC3=NC=CN=C3C(=N2)NC4=CC=NC=C4)F
How it was run: as §1

[3] = compound: C1=CC(=CC=C1C2=NC3=C(N2)C=C(C=C3)C(=O)N)OC4=CC=C(C=C4)Cl
How it was run: as §1

[4] = compound: C1=CC2=C(C=CC(=C2)/C=C\3/C(=O)NC(=NCC4=CC=CS4)S3)N=C1
How it was run: as §1

[5] = compound: C1=CC2=NC=CN=C2C=C1/C=C/3\C(=O)NC(=O)S3
How it was run: as §1

[6] = compound: C1=CC=C(C=C1)C2=NC(=C(N2)C3=CC=NC=C3)C4=CC(=C(C=C4)Cl)O
How it was run: as §1

[7] = compound: C1=CC=C2C(=C1)C3=NNC4=CC=CC(=C43)C2=O
How it was run: as §1

[8] = compound: C1CCN(C1)C(=O)NC2=CC=CC(=C2)NC3=NC=C(C(=N3)NCCC4=CN=CN4)Br
How it was run: as §1

[9] = compound: C1CN(CCC1(CC2=CC=C(C=C2)Cl)N)C3=NC=NC4=C3C=CN4
How it was run: as §1

Sequence of UniProt P49748 (P49748 whole entry, looked up): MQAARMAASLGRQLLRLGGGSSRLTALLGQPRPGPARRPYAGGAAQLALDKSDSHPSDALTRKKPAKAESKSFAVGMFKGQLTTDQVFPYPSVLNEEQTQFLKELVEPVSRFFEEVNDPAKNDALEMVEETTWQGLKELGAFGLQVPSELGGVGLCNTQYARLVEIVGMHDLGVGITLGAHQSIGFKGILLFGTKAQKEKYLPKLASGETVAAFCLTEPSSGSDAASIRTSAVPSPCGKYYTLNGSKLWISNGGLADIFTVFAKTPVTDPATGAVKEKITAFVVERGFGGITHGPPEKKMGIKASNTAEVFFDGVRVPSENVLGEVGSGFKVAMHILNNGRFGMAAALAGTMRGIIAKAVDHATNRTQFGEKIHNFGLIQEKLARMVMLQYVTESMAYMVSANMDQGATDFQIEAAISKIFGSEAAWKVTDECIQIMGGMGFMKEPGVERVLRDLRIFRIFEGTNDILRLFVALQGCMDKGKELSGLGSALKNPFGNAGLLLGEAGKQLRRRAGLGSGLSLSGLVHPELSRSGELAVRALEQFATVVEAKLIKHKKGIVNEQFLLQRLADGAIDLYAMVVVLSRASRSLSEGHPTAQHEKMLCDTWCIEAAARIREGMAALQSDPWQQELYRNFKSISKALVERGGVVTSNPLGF
Sequence of UniProt P55196 (P55196 whole entry, looked up): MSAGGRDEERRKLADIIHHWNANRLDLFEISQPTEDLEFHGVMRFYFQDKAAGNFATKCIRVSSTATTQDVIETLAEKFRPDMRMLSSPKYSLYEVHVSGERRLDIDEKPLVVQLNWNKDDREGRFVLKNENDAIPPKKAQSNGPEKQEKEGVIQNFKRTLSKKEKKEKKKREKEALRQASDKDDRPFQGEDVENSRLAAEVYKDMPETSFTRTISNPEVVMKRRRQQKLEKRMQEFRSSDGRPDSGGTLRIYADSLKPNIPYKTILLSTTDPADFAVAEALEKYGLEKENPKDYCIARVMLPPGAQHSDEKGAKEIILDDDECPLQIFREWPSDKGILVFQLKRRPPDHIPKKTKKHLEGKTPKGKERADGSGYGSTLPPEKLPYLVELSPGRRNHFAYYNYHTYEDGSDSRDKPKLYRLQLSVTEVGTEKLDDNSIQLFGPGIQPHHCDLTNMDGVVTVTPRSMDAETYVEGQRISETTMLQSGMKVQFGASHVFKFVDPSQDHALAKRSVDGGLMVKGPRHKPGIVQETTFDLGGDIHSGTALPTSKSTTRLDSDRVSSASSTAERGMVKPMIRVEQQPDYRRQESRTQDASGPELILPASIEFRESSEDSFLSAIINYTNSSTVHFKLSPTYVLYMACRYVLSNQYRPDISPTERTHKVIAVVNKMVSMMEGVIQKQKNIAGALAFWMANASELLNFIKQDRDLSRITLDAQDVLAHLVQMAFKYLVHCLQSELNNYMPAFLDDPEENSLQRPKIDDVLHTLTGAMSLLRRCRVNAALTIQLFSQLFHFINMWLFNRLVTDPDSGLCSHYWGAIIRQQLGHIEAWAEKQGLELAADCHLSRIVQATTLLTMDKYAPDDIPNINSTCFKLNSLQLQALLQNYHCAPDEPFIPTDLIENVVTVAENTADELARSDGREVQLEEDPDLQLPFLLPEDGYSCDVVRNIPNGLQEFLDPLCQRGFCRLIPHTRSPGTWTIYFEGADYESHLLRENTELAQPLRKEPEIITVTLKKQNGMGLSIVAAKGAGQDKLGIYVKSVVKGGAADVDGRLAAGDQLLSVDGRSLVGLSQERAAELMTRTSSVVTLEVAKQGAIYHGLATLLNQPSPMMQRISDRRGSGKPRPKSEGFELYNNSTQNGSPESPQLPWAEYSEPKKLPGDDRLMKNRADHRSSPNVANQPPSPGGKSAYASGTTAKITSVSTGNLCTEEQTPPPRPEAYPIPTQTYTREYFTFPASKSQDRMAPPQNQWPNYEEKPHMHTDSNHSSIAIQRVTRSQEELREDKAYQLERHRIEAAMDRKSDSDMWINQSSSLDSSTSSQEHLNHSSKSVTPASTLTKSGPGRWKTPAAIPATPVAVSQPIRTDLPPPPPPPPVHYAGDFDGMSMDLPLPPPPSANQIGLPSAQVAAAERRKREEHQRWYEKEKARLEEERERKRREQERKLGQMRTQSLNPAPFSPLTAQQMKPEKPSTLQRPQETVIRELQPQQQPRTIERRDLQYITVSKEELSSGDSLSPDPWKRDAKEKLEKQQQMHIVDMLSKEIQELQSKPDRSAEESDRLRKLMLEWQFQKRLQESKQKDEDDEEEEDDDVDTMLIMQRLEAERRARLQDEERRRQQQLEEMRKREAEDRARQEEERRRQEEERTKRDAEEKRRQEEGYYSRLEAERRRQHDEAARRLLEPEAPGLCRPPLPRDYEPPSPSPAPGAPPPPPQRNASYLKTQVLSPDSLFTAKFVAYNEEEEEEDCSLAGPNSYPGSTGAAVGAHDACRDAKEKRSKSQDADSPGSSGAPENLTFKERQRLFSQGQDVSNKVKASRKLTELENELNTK
Sequence of UniProt Q9NRZ7 (Q9NRZ7 whole entry, looked up): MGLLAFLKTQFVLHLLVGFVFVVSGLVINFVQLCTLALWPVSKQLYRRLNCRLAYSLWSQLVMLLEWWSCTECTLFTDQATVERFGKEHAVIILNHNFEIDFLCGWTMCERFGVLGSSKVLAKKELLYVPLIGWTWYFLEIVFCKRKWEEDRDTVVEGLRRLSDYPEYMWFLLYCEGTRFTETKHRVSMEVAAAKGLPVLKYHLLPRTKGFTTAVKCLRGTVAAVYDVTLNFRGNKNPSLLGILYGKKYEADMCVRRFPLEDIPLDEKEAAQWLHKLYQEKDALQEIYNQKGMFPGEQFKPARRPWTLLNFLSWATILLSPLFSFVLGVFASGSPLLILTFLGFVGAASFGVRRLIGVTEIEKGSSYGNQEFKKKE
Sequence of UniProt P42331 (P42331 whole entry, looked up): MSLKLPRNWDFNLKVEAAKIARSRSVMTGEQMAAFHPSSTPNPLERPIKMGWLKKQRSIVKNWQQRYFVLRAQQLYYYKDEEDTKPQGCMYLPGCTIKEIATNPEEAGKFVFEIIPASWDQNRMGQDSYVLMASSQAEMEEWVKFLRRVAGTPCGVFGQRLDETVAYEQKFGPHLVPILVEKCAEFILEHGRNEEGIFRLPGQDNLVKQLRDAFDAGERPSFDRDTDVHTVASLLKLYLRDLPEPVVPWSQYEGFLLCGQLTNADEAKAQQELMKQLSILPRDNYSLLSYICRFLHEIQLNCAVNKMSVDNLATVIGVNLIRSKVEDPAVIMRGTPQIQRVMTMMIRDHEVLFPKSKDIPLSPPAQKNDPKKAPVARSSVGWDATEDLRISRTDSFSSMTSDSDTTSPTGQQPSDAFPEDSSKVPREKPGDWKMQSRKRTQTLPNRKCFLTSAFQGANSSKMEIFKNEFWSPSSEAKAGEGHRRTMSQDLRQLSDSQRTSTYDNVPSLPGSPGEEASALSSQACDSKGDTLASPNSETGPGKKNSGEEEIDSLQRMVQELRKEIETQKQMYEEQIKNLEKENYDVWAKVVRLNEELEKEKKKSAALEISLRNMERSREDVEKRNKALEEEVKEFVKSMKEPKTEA
Sequence of UniProt Q9H0E9 (Q9H0E9 whole entry, looked up): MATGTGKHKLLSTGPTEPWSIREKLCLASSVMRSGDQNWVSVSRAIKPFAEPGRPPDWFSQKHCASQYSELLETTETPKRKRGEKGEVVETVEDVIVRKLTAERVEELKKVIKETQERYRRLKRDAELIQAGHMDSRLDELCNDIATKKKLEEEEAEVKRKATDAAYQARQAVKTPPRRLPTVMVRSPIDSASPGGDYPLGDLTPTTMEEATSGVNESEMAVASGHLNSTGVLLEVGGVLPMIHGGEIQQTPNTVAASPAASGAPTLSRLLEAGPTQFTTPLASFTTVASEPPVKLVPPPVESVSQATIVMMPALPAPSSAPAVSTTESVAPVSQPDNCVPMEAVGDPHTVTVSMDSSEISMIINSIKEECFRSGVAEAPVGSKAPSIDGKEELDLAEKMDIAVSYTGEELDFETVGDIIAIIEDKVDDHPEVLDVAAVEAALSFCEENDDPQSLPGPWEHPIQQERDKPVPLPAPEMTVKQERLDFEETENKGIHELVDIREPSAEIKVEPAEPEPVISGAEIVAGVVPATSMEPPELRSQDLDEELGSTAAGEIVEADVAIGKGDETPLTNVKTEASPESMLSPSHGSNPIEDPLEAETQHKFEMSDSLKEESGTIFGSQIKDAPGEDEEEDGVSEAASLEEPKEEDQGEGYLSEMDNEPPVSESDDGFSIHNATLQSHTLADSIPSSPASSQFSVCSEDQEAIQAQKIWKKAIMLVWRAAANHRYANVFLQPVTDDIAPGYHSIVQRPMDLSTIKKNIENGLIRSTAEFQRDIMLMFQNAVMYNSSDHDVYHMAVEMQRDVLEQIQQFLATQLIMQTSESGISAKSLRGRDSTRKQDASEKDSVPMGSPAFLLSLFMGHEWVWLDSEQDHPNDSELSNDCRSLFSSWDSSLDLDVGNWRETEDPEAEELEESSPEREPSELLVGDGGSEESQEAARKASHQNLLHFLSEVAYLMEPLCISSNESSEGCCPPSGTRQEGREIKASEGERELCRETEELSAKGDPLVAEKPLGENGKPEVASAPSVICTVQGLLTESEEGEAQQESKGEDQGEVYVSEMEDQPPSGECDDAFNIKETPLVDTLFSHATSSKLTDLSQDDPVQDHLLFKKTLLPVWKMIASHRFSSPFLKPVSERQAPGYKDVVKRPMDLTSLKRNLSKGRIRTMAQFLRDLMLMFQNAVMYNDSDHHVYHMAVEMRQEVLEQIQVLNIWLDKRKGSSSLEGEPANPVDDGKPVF
Sequence of UniProt Q9NUQ2 (Q9NUQ2 whole entry, looked up): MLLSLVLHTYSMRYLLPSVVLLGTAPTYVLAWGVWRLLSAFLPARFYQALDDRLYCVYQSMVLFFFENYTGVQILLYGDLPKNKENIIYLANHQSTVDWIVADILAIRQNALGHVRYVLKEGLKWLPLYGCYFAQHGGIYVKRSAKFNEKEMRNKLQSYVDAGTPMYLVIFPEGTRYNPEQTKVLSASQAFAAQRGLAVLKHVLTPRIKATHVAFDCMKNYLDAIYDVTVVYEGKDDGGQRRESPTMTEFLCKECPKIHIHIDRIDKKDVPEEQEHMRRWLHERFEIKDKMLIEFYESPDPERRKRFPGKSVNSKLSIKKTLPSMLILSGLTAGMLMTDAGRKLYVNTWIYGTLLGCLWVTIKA

Target | log2 fold change (erlotinib) | log2 fold change [1] | log2 fold change [2] | log2 fold change [3] | log2 fold change [4] | log2 fold change [5] | log2 fold change [6] | log2 fold change [7] | log2 fold change [8] | log2 fold change [9]
ARL2BP (UniProt Q9Y2Y0) | -0.048 | 0.014 | 0.041 | -0.02 | 0.093 | 0.104 | 0.037 | -0.047 | -0.008 | -0.072
ACADVL isoform 3 (UniProt P49748) | 0.008 | 0.015 | 0.035 | 0.291 (active) | 0.023 | 0.055 | 0.027 | 0.155 | 0.025 | 0.043
AGPAT3 isoform 3 (UniProt Q9NRZ7) | 0.009 | -0.008 | 0.028 | -0.009 | 0.028 | 0.12 | 0.04 | 0.006 | 0 | 0.067
AHSA1 (UniProt O95433) | 0.007 | 0.011 | 0.081 | -0.015 | 0.012 | 0.037 | 0.013 | 0.039 | -0.006 | 0.023
ATOX1 (UniProt O00244) | -0.033 | 0.307 | 0.141 | 0.068 | -0.089 | 0.074 | 0.242 | 0.112 | -0.061 | 0.024
BRD8 isoform 2 (UniProt Q9H0E9) | 0.157 | 0.016 | 0.029 | 0.082 | 0.035 | 0.055 | -0.152 | -0.044 | -0.027 | 0.021
ACSL4 (UniProt O60488) | 0.16 | 0.02 | -0.021 | 0.727 (active) | 0.13 | 0.024 | 0.226 | 0.357 (active) | -0.058 | -0.002
AP2A2 isoform 2 (UniProt O94973) | 0.007 | 0.014 | -0.004 | -0.012 | 0.007 | 0.004 | 0.072 | -0.118 | -0.284 (active) | 0.028
ABCC5 (UniProt O15440) | -0.027 | 0.035 | 0.064 | -0.004 | 0.059 | -0.048 | -0.014 | -0.071 | -0.037 | 0.129
ARFGEF1 (UniProt Q9Y6D6) | 0.016 | 0.025 | 0.03 | -0.03 | 0.016 | 0.015 | 0.101 | 0.051 | -0.013 | 0.043
BRIP1 (UniProt Q9BX63) | -0.009 | 0.076 | -0.153 | 0.018 | 0.075 | -0.082 | -0.048 | 0.023 | -0.064 | -0.045
AKT1 (UniProt P31749) | 0.095 | 0.034 | 0.101 | -0.067 | 0 | 0.184 | 0.117 | 0.059 | -0.026 | 0.164
ADRM1 (UniProt Q16186) | -0.069 | -0.038 | -0.007 | 0.006 | 0.034 | 0.033 | 0.028 | 0.046 | -0.017 | -0.076
ATF7 isoform 6 (UniProt P17544) | -0.011 | -0.148 | -0.043 | 0.021 | 0.032 | -0.055 | 0.08 | 0.085 | -0.004 | -0.117
ARF4 (UniProt P18085) | -0.029 | 0.033 | 0.093 | -0.007 | 0.006 | -0.016 | 0.093 | 0.039 | -0.015 | -0.021
ACO2 (UniProt Q99798) | 0.049 | 0.008 | 0.105 | -0.014 | 0.077 | -0.244 (active) | 0.036 | 0.009 | 0.018 | 0.015
AMD1 (UniProt P17707) | 0.078 | -0.004 | 0.039 | 0.094 | 0.091 | -0.002 | 0.127 | 0.035 | -0.224 | 0.025
ARMC8 (UniProt Q8IUR7) | -0.079 | -0.029 | -0.029 | 0.027 | -0.047 | 0.013 | 0.051 | -0.005 | -0.002 | -0.027
AFDN isoform 5 (UniProt P55196) | -0.005 | 0.101 | 0.021 | 0.01 | -0.02 | 0 | 0.012 | -0.005 | -0.049 | 0.038
AGPAT5 (UniProt Q9NUQ2) | 0.042 | -0.019 | -0.003 | 0.014 | 0.009 | 0.048 | 0.07 | -0.001 | -0.017 | 0.079
ATP13A2 (UniProt Q9NQ11) | 0.047 | 0.012 | 0.011 | 0.096 | 0.024 | 0.099 | 0.01 | -0.042 | 0.035 | 0.082
ATR (UniProt Q13535) | 0.014 | -0.011 | -0.039 | 0.018 | 0.02 | 0.02 | -0.017 | 0.086 | -0.029 | 0.046
AUP1 (UniProt Q9Y679) | 0.018 | 0.055 | 0.068 | 0.049 | 0.006 | 0.055 | 0.078 | 0.004 | -0.031 | -0.018
BRD4 (UniProt O60885) | -0.151 | 0.078 | 0.054 | 0.003 | 0.025 | -0.003 | 0.213 | -0.002 | -0.121 | -0.117
ATRN (UniProt O75882) | 0.006 | 0.037 | -0.113 | -0.148 | 0.098 | 0.04 | – | -0.166 | -0.052 | 0.018
ARHGAP25 isoform 4 (UniProt P42331) | 0.07 | 0.165 | 0.109 | -0.284 | 0.042 | -0.192 | – | -0.062 | 0.052 | -0.147
BLVRB (UniProt P30043) | 0.03 | 0.112 | 0.237 (active) | -0.031 | -0.015 | 0.072 | 0.042 | 0.014 | 0.001 | 0.056
